Results reported in the supplement of paper PMC11732987, “Enantioselective OTUD7B fragment discovery through chemoproteomics screening and high-throughput optimisation” (Communications Chemistry, 2025).

What was measured:
Experiment in all cases: log2 ratio of Biotin-Ahx-Ub-VS probe labelling (fragment/DMSO); higher = less target engagement (more negative = stronger competition), active = hit call of the paper (q ≤ 0.05, log2 ratio ≤ -1)
Conditions in all cases: compound concentration: 200 uM; treatment time: 3 h
USP34 = USP34 (UniProt Q70CQ2)
Outline: (§1)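 Labelled DUBs from HEK293T lysate were NeutrAvidin-enriched, digested with LysC and trypsin, and run by diaPASEF LC-MS/MS. Before that, each 495 µg sample in Tris/CHAPS/IGEPAL buffer with protease inhibitors was treated in triplicate with fragment at 200 µM or vehicle for 3 h, then with Biotin-Ahx-Ub-VS at 0.5 µM final for 1 h. Values are average log2 ratios of fragment over vehicle by unpaired t-test, based on global-median-normalised Spectronaut label-free quantities from proteins with ≥2 unique peptides.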

USP36 = molecular target: T1, USP36 (UniProt Q9P275)
T1 sequence (whole entry): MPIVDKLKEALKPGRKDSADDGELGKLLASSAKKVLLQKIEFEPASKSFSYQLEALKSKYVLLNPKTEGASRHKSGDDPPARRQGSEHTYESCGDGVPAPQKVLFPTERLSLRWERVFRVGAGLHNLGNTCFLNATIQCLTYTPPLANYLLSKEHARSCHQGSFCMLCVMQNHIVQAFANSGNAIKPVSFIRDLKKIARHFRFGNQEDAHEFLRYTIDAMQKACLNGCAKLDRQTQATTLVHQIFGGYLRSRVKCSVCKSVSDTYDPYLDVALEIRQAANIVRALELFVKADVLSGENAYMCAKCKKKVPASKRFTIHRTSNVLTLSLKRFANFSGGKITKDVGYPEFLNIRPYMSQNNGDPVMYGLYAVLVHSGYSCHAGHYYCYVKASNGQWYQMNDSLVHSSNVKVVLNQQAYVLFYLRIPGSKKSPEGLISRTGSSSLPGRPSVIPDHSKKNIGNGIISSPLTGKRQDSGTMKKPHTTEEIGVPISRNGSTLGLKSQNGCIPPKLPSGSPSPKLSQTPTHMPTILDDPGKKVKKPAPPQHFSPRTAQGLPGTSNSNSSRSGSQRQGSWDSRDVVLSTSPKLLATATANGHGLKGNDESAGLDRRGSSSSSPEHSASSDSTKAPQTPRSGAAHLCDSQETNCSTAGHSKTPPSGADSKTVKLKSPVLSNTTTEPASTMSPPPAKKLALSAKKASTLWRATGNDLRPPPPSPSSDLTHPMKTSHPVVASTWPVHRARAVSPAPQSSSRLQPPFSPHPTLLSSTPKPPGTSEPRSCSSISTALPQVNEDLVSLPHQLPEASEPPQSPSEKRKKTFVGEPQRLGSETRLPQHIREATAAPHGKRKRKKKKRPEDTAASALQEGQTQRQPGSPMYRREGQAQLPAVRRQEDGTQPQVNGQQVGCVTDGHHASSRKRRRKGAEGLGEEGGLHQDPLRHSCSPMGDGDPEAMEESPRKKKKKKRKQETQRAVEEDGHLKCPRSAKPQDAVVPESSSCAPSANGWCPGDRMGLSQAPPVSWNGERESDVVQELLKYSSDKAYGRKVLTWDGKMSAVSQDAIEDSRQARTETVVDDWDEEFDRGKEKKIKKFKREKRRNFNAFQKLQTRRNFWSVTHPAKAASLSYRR
Outline: as §1

USP38 = molecular target: T2, USP38 (UniProt Q8NB14)
T2 sequence (whole entry): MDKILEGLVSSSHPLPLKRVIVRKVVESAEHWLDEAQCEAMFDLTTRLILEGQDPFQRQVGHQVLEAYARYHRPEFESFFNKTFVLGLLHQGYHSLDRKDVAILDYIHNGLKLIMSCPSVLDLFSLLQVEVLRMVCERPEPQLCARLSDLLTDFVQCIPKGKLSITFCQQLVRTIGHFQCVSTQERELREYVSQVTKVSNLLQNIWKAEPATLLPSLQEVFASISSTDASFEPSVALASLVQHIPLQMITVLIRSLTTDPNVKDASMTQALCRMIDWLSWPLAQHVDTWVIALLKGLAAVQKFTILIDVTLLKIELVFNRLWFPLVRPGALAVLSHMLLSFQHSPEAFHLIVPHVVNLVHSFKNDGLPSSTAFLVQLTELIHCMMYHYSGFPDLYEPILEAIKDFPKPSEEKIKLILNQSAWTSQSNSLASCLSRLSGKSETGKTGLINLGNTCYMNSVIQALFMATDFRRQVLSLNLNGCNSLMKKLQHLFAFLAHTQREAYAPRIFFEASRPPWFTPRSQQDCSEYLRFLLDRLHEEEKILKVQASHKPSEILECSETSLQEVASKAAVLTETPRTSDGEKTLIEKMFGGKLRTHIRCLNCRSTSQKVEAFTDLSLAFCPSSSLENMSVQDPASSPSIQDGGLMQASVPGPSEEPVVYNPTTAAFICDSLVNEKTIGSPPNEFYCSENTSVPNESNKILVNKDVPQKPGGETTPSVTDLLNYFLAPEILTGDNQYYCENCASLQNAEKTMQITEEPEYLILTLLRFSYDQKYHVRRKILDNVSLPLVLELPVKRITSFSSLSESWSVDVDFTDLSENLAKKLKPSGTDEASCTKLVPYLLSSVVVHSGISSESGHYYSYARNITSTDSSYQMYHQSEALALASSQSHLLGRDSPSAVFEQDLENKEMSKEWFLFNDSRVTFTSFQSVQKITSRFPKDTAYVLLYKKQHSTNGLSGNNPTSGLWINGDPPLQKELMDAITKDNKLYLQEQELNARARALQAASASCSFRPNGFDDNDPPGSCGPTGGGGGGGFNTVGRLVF
Outline: as §1

USP39 = molecular target: T3, USP39 (UniProt Q53GS9)
T3 sequence (whole entry): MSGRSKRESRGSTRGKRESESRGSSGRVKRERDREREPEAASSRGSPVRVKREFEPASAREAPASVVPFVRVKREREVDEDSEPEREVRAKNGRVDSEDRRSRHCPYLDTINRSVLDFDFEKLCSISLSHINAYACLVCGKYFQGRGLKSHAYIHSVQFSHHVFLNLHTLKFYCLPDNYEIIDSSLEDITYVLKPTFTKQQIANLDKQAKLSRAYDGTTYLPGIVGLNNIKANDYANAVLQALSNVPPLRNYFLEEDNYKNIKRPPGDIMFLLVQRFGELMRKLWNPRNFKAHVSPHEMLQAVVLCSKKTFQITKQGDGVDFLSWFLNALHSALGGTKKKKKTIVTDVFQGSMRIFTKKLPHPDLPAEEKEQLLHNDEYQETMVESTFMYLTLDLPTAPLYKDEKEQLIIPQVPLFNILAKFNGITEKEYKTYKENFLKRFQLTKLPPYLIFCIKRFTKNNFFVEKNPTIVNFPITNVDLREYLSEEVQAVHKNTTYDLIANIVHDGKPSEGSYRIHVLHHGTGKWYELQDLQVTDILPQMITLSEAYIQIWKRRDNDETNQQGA
Outline: as §1

USP4 = molecular target: T4, USP4 (UniProt Q13107)
T4 sequence (whole entry): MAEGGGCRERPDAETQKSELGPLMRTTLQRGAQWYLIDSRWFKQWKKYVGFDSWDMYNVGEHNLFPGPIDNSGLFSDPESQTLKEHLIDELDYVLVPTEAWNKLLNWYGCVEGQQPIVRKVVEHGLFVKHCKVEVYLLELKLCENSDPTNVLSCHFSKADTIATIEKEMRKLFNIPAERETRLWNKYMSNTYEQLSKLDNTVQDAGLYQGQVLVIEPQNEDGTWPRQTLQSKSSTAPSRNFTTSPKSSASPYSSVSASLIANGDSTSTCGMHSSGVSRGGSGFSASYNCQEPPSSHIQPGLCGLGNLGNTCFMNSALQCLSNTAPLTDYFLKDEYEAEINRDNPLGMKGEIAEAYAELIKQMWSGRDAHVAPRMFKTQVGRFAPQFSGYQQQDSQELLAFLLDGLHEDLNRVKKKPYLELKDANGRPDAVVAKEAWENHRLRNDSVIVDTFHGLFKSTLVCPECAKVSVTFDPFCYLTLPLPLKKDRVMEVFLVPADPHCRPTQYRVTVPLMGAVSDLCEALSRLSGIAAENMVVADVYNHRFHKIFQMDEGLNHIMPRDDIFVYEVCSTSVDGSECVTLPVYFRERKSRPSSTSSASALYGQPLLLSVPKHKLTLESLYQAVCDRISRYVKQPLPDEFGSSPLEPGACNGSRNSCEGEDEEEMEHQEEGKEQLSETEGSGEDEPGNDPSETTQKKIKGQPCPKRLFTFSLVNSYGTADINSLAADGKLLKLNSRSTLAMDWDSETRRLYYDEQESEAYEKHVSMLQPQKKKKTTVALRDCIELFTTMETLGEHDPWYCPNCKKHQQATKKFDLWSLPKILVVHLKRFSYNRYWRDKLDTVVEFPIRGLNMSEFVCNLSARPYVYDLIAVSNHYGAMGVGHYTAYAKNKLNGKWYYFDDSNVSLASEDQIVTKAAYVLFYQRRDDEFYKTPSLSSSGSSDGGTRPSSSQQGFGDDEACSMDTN
Outline: as §1

Measured: log2 ratio of Biotin-Ahx-Ub-VS probe labelling

Chain of USP34 (Q70CQ2 whole entry, the tested form may be a part): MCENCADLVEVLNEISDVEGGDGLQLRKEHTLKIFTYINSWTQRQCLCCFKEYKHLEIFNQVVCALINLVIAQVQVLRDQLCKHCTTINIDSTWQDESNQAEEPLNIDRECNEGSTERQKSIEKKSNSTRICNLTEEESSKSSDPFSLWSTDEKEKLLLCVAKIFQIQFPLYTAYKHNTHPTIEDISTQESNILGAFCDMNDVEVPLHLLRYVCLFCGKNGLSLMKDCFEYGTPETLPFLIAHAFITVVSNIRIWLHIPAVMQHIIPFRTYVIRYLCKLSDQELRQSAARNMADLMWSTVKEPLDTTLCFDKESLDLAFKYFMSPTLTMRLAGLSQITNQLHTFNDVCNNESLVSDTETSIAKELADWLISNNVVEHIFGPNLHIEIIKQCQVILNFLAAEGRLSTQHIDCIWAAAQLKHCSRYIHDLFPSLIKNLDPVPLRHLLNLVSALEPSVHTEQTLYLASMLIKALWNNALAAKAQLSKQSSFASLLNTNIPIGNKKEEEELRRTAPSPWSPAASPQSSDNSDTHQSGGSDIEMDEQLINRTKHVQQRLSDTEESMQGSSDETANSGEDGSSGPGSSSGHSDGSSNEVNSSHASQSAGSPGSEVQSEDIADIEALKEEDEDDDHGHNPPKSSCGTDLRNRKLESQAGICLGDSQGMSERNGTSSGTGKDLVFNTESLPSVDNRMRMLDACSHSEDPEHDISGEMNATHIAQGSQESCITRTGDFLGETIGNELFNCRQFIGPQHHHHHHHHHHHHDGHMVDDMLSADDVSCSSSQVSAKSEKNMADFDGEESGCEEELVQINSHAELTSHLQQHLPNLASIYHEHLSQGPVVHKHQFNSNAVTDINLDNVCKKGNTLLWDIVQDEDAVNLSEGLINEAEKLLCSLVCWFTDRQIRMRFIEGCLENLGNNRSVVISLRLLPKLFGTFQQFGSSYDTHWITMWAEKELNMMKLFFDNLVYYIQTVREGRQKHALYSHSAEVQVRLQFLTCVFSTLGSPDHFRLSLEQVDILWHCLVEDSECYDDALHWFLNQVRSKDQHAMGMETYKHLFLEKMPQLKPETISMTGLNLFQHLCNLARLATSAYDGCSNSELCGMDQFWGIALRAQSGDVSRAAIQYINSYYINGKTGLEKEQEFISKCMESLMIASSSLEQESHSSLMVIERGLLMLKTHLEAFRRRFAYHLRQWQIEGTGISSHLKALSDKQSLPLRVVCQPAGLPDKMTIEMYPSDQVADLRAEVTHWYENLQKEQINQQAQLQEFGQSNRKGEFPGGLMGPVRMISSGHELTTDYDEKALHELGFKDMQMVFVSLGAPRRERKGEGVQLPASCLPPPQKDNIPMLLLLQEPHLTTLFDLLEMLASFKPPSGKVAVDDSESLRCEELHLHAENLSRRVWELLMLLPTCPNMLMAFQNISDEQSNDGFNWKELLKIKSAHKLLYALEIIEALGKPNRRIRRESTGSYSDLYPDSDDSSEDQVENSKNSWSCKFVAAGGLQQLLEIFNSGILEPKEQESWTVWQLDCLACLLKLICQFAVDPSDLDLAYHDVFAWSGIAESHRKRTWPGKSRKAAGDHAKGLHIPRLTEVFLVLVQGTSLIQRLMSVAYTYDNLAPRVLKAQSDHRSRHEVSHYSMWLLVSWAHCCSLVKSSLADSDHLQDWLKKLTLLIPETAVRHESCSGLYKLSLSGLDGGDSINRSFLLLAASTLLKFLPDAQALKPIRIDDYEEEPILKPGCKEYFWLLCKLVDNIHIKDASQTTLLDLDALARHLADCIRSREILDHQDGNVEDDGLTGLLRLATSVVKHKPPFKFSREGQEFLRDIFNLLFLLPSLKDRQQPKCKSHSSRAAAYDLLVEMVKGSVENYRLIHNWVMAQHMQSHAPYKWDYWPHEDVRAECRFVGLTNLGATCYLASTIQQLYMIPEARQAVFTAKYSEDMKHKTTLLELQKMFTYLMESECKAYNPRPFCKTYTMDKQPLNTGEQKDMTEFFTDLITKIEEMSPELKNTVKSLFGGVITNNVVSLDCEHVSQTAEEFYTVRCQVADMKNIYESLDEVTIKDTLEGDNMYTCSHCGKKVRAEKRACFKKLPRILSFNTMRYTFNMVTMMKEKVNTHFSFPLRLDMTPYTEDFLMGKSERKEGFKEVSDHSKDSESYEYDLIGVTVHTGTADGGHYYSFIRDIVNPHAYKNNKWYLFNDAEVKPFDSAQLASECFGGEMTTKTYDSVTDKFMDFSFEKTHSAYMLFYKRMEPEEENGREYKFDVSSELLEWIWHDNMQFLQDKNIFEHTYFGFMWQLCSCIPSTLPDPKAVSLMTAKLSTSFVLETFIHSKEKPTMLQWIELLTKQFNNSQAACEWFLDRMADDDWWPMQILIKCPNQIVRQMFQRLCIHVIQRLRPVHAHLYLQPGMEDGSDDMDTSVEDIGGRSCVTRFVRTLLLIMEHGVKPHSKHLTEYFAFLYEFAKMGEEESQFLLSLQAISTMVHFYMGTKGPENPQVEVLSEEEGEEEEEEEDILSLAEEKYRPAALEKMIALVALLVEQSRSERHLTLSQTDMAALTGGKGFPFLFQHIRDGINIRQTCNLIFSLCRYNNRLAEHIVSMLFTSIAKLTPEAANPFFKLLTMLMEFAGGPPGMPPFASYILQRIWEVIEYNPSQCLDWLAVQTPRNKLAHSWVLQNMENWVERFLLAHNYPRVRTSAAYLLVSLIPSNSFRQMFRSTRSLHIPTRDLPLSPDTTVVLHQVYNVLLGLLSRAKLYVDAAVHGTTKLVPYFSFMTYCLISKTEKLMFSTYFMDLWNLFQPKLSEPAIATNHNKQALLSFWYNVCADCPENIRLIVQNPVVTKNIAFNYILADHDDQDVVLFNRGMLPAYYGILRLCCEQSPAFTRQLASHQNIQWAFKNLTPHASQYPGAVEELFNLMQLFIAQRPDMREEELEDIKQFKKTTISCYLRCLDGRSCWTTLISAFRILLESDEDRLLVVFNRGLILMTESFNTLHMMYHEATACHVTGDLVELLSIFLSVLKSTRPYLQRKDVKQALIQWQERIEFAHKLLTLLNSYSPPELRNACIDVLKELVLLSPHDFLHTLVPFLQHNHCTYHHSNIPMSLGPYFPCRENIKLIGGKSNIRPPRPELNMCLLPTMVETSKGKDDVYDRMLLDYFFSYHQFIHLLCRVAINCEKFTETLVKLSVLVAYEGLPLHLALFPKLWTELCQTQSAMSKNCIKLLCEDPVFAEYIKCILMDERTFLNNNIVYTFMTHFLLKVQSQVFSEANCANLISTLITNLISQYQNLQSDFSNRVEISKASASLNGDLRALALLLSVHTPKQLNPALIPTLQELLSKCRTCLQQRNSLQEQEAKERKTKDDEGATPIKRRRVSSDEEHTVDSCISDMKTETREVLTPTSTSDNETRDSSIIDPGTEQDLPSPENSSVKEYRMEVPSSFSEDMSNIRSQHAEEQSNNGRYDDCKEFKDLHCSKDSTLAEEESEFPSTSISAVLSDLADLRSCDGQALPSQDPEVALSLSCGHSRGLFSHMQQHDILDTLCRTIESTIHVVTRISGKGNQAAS

CCN(C(=O)CCl)C1CCS(=O)(=O)C1 (stereo not given)
inactive: USP34 -0.11 | USP36 -0.152 | USP38 -0.0197 | USP39 -0.0969 | USP4 0.159
